GAA spleen mod = lysosomal alpha-glucosidase (human) modulation. human spleen homogenate, 4-MU-alpha-glucoside fluorescence. P10253. 0.006% of 240,000 active. AID 2112. Potency, µM (doses to about 79.9 µM), for the others: at the highest dose activity change, negative = inhibition, actives largely listed as inhibitors;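 also: potency is read from the fitted curve at half-maximal effect; 0% = enzyme with vehicle and -100% = no enzyme basal signal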
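Compounds were titrated against alpha-glucosidase in spleen homogenate at pH 5.0, with 1 mM 4-methylumbelliferyl substrate for 40 min at 37 C. Reactions were quenched with pH 10 NaOH/glycine and fluorescence measured.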
GAA inh = alpha-glucosidase (human) inhibition; P10253; purified human GAA, 4-MU-alpha-glucoside fluorescence; Potency, µM (highest dose often 76.9 µM), for inactives: at the highest dose activity change, negative = inhibition, hits mostly inhibitors; 0.005% of 200,000 active;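 also: potency is read from the fitted curve at half-maximal effect; plate controls were uninhibited enzyme wells for no effect and no-enzyme background for full effect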
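AC50 values come from Hill fits of compound titrations (up to 77 uM) against 4 nM human enzyme. Substrate 4-methylumbelliferyl-alpha-D-pyranoside at 400 uM, pH 5.0 citrate buffer, 20 min room temperature; fluorescence Ex 365/Em 440 after alkaline stop.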
GAA glycogen = alters human alpha-glucosidase cleavage of glycogen. P10253. recombinant GAA, glycogen substrate, Amplex Red glucose oxidase fluorescence. Potency, µM (highest dose often 76.4 µM), for the others: at the highest dose activity change, negative = inhibition, actives largely listed as inhibitors. 0.38% of 300,000 active. AID 2100;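 also: potency is read from the fitted curve at half-maximal effect; 0% = full enzyme reaction and -100% = no-enzyme basal signal; the screen sought inhibitors and activators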
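Recombinant human alpha-glucosidase (4 nM final) hydrolysed bovine liver glycogen (30 ug) for 40 min at 37 C in pH 5.0 citrate/phosphate with 0.01% Tween-20. Released glucose detected by glucose oxidase/Amplex Red, Ex 573/Em 610 nm. Compounds up to 77 uM; AC50 from Hill fits.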
N370S GC mod = inhibitors or activators of N370S glucocerebrosidase for Gaucher disease. P04062. N370S GC spleen homogenate, 4MU-glucoside fluorescence. Potency, µM (highest dose often 59.4 µM), inactives show top-dose activity change, negative = inhibition, hits mostly inhibitors. 0.092% of 330,000 active;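 also: potency is read from the fitted curve at half-maximal effect; 0% = full enzyme activity and -100% = no enzyme basal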
aGal spleen mod = inhibitors or activators of human alpha-galactosidase in spleen homogenate; human spleen homogenate, 4MU-alpha-Gal fluorescence, 40 min; 0.008% of 240,000 active; Potency, µM (titrated, usually from 80 µM), for inactives: at the highest dose activity change, negative = inhibition, usual class: inhibitors; AID 2107; P06280;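 also: potency is read from the fitted curve at half-maximal effect; 0% = enzyme with vehicle and -100% = no enzyme basal signal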
Target sequence (P06280 32-429 limits assumed): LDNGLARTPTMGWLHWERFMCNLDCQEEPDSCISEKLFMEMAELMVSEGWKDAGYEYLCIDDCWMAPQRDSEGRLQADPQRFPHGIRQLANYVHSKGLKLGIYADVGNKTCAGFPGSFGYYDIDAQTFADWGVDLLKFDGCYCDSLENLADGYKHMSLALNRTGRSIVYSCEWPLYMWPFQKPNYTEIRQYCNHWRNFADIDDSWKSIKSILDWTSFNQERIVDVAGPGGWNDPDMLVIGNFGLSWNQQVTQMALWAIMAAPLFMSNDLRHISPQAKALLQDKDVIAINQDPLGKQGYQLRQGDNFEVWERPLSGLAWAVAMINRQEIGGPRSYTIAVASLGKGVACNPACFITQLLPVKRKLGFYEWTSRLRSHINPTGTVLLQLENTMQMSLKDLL
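Inhibition or activation of alpha-galactosidase in human spleen homogenate is scored by 4-MU fluorescence after 40 min at 37C, pH 5.0, with 1 mM substrate. AC50s come from concentration-response fitted to the Hill equation.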
GLA inh pH 4.5 = blocks human alpha-galactosidase A at pH 4.5; activity change, negative = inhibition, % at 105 µM; AID 1467; P06280; purified enzyme, 4-MU-alpha-Gal fluorescence, pH 4.5; 230,000 tested, under 10 active;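 also: 0% = full activity with enzyme and -100% = basal without enzyme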
Active calls of the source: *; [ ] = dose if it differs, or a comment. Compounds with a hit are over-represented: about 0.43% of the library has one in this group of screens. Calls follow the shape of the dose curve; as a rule, active = well fitted curve in the direction sought with a large enough effect; inconclusive = small, poorly fitted or top-dose-only effect, or another doubt; inactive = no such curve, though single readings can be large; an effect the other way counts as inactive or inconclusive.

What do the screens show for `Cc1ccc(Cl)cc1N1CCN(S(=O)(=O)c2ccc3[nH]c(=O)c(=O)[nH]c3c2)CC1`?
GAA spleen mod: 0%; GAA inh: -4%; GAA glycogen: 3%; N370S GC mod: 8.9µM*; aGal spleen mod: 6%; GLA inh pH 4.5: 3

What do the screens show for `NCCc1cnc(-c2cccc(C(F)(F)F)c2)[nH]1`?
GAA spleen mod: 1%; N370S GC mod: -6%; aGal spleen mod: 6%

Results for COc1ccccc1CNc1n[nH]c(NCc2ccccc2OC)n1 ?
GAA spleen mod: 5%; GAA inh: -11%; GAA glycogen: 25µM*; N370S GC mod: -2%; aGal spleen mod: 6%; GLA inh pH 4.5: -6

What do the screens show for `COc1ccc(C#CC2C=CC(OC(C)=O)C(COC(C)=O)O2)cc1` (centres undefined)?
GAA spleen mod: 2%[17.4 µM]; N370S GC mod: -5%[12.8 µM]; aGal spleen mod: 7%[17.5 µM]

How did C#CCOc1c(Br)cc(C2C(C(=O)OC)=C(C)NC3=C2C(=O)c2ccccc23)cc1OCC (centres undefined) do in these assays?
GAA glycogen: -1%[76.3 µM]

How did Clc1cccc(-c2nc3ccccn3c2Nc2ccc3c(c2)OCCO3)c1 do in these assays?
GAA glycogen: 4µM*

Results for COc1cccc(C2=Nn3c(nnc3-c3cccc(OC)c3OC)SC2)c1 ?
GAA spleen mod: -7%; N370S GC mod: -5%; aGal spleen mod: 3%

What do the screens show for `CC1=Nc2ccccc2N=C(N)C1c1ccccc1` (centres undefined)?
GAA spleen mod: 5%; GAA inh: 3%; GAA glycogen: 16µM*; N370S GC mod: -6%; aGal spleen mod: 9%; GLA inh pH 4.5: 3

What do the screens show for `Cc1ccc(Nc2c(N)c(=O)oc3ccccc23)cc1`?
GAA spleen mod: 0%; GAA inh: -14%; GAA glycogen: 20µM*; N370S GC mod: -11%; aGal spleen mod: -7%; GLA inh pH 4.5: -10

How did COc1c(O)cc2c(=O)oc3c(OC)c(O)cc4c(=O)oc1c2c34 do in these assays?
GAA spleen mod: -2%; N370S GC mod: -3%; aGal spleen mod: 7%; GLA inh pH 4.5: -1

How did Cc1ccc(NC(=O)CCS(=O)(=O)c2ccc3c(c2)NC(=O)C(C)S3)cc1Cl (centres undefined) do in these assays?
N370S GC mod: 7.9µM*

What do the screens show for `O=C1Cc2cc(S(=O)(=O)N3CCCCC3)ccc2N1`?
GAA glycogen: inconclusive; N370S GC mod: -2%

Results for FC(F)(F)c1ccccc1-c1nc(NCc2cccs2)c2ccccc2n1 ?
GAA spleen mod: 10%; N370S GC mod: -28%; aGal spleen mod: 6%

How did CC1(C)OC(=O)C(=NNc2ccc(O)cc2)C(=O)O1 do in these assays?
GAA spleen mod: -12%; GAA inh: -3%; GAA glycogen: 11µM*; N370S GC mod: -23%; aGal spleen mod: -7%; GLA inh pH 4.5: 2

Results for Cc1ccc(Nc2c(-c3ccc(N4CCOCC4)cc3)nc3ncccn23)c(C)c1 ?
GAA spleen mod: 4%; GAA inh: 3%; GAA glycogen: 32µM*; N370S GC mod: -24%; aGal spleen mod: 0%; GLA inh pH 4.5: -1

How did O=C(NCCN1CCOCC1)c1ccc(/C=C2\Sc3ccccc3N(Cc3ccccc3F)C2=O)cc1 do in these assays?
GAA glycogen: 2%[76.3 µM]; N370S GC mod: 1µM*

What do the screens show for `O=C1C2Sc3[nH]c(=O)sc3C(c3ccccc3)C2C(=O)N1c1ccc(Cl)cc1` (centres undefined)?
GAA spleen mod: -2%; GAA inh: 2%; GAA glycogen: 28µM*; N370S GC mod: 9%; aGal spleen mod: 2%; GLA inh pH 4.5: 3

Results for COc1cc(NC(=S)NC(C)=O)ccc1NC(=O)C(C)C ?
GAA spleen mod: -2%; GAA inh: -1%; GAA glycogen: 3%; N370S GC mod: 4%; aGal spleen mod: -1%; GLA inh pH 4.5: 0

How did O=S(=O)(O)c1ccc2c(c1)-c1nc-2nc2[nH]c(nc3nc(nc4[nH]c(n1)c1ccc(S(=O)(=O)O)cc41)-c1ccc(S(=O)(=O)O)cc1-3)c1ccc(S(=O)(=O)O)cc21 do in these assays?
GAA spleen mod: 1%; N370S GC mod: -3%; aGal spleen mod: -10%

What do the screens show for `CCn1c2ccccc2c2cc(CN3CCN(Cc4ccccc4C)CC3)ccc21`?
GAA glycogen: -11%[76.3 µM]

What do the screens show for `CN1CCN(C2Cc3ccccc3Sc3ccc(S)cc32)CC1` (centres undefined)?
GAA spleen mod: -6%; N370S GC mod: 13µM*; aGal spleen mod: -7%; GLA inh pH 4.5: -13

Results for c1ccc(-c2nc3ccccn3c2NCc2ccc3c(c2)OCO3)cc1 ?
GAA spleen mod: 6%; GAA inh: 8%; GAA glycogen: 25µM*; N370S GC mod: inconclusive; aGal spleen mod: 12%; GLA inh pH 4.5: -28

Results for Oc1ccc(Nc2nc(NCC3CCCO3)c3ccccc3n2)cc1 (centres undefined) ?
GAA spleen mod: 1%; GAA inh: -3%; GAA glycogen: inconclusive; N370S GC mod: -11%; aGal spleen mod: 6%; GLA inh pH 4.5: -2

How did Cc1ccc(CNc2ccc(N3CCOCC3)cc2)s1 do in these assays?
GAA spleen mod: -3%; GAA inh: -3%; GAA glycogen: 28µM*; N370S GC mod: -6%; aGal spleen mod: 0%; GLA inh pH 4.5: 5

Results for C/C(=C\C(=O)c1ccncc1)Nc1ccccc1O ?
GAA spleen mod: -3%; GAA inh: -4%; GAA glycogen: 25µM*; N370S GC mod: -3%; aGal spleen mod: 10%; GLA inh pH 4.5: -17

Results for O=C(c1cccc2cccc(O)c12)N1CCCCC1 ?
GAA spleen mod: 2%; GAA inh: 5%; GAA glycogen: 25µM*; N370S GC mod: -10%; aGal spleen mod: 7%; GLA inh pH 4.5: 0

Source: PubChem
